An excerpt weighted towards active compounds, which were near 7.3% of everything screened.
Rab9 prom act = qHTS Assay for Rab9 Promoter Activators | Huh7 Rab9 promoter-luciferase reporter, luminescence, 24 h | Potency, µM (doses to about 9.22 µM), for the others: at the highest dose activation, negative = inhibition, usual class: activators | actives 2.8% (n = 320,000); also: % of control where 0% means no effect; nearly all actives have a fitted effect of over 60% in size
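Cells were plated at 1500 per well in reduced-serum medium with 10% FBS and left 2 h. Compound in DMSO was then added for 24 h at 37 °C. Reporter signal was read by luminescence after 10 min with luciferase detection reagent.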
SMN2 splice enh = qHTS Assay for Enhancers of SMN2 Splice Variant Expression. HEK293 SMN2-luciferase splicing reporter, luminescence, 30-36 h. Potency, µM (titrated, usually from 46.1 µM), for inactives: at the top dose activity change, positive = activation, actives largely listed as activators. actives 2.8% (n = 210,000); also: % of control where 0% means no effect; nearly all actives have a fitted effect of over 55% in size
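qHTS luciferase splicing reporter: luminescence rises when SMN2 exon 7 is included in transfected HEK293 cells. Compound exposure lasted 30-36 h at 37C, with 4.5 mM final sodium butyrate as control, followed by a ONE-Glo read.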
FLuc counter = qHTS profiling assay for firefly luciferase inhibitor/activator using purifed enzyme and Km concentrations of substrates (counterscreen for miR-21 project) | actives 6.9% (n = 360,000) | Potency, µM (doses to about 57.5 µM), without a hit: at the highest dose activity change, negative = inhibition, most hits filed as inhibitors | purified FLuc, Km substrates, luminescence inhibition | Luciferin 4-monooxygenase (Photinus pyralis), P08659;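 also: plate controls were vehicle for no effect and reference inhibitor for full effect; nearly all actives have a fitted effect of over 55% in size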
Target sequence (P08659 whole entry, looked up): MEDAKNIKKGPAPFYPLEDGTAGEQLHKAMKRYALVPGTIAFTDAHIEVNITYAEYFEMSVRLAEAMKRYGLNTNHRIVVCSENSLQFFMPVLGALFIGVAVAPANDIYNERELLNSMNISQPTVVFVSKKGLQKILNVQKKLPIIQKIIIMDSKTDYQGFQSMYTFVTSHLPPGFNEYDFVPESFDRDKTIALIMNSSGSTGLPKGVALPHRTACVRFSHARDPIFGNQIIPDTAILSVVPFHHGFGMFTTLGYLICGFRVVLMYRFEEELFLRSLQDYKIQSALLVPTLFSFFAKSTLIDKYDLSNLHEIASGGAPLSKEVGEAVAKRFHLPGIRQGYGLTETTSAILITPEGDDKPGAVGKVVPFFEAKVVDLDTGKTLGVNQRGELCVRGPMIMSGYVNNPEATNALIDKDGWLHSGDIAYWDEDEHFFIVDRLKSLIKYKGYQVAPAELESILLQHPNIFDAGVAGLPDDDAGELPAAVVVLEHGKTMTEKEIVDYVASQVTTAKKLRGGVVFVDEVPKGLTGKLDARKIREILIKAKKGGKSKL
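Biochemical qHTS of compounds, final roughly 60 µM downward over six points, against 10 nM purified firefly luciferase using Km concentrations of substrates (10 uM D-luciferin, 10 uM ATP) in Tris acetate pH 7.5 buffer; luminescence output.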
KinaseGlo FLuc = Counterscreen for Luciferase (Kinase-Glo TM) Inhibition; Kinase-Glo luciferase, ATP luminescence, 8 min; Potency, µM (highest dose often 38.3 µM), without a hit: top-dose activity change, negative = inhibition, hits mostly inhibitors; actives 0.28% (n = 200,000); AID 1379, 2008; also: % is scaled to controls: 0 for no effect and ±100 for the full control effect; nearly all actives have a fitted effect of over 60% in size
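Kinase-Glo luciferase light output from ATP and luciferin was measured with 10 uM ATP, within the enzyme's linear range. Buffer: 50 mM imidazole pH 7.2, 50 mM KCl, 7 mM MgCl2, 0.01% Tween 20, 0.05% BSA; luminescence read after 8 min at ambient temperature.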
NPC1 prom act = qHTS Assay for NPC1 Promoter Activators | AID 485313, 2010 | Potency, µM (doses to about 9.22 µM), for inactives: at the highest dose activation, hits mostly activators | actives 2.4% (n = 320,000) | Huh7 NPC1 promoter luciferase reporter, 24 h; also: % of control where 0% means no effect; nearly all actives have a fitted effect of over 60% in size
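Luminescence read-out of NPC1 promoter-driven luciferase in stably transfected Huh7 cells; compounds delivered in DMSO and left 24 h at 37C, 5% CO2, qHTS titration format.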
* marks the source's active call; other numbers are inactive results; ? = inconclusive; · = no result shown; [ ] = another dose, or the depositor's remark. Calls follow the shape of the dose curve; as a rule, active = well fitted curve in the direction sought with a large enough effect; inconclusive = small, poorly fitted or top-dose-only effect, or another doubt; inactive = no such curve, though single readings can be large; an effect the other way counts as inactive or inconclusive. Potency is read from the fitted curve at half-maximal effect.

SMILES	Rab9 prom act	SMN2 splice enh	FLuc counter	KinaseGlo FLuc	NPC1 prom act
CC1CCN(c2ccc3nnc(CCC(=O)Nc4ccc(F)cc4)n3n2)CC1	-2%	·	0%	·	-5%
O=C(NN=C1CCCC1)c1n[nH]c2c1CCCC2	0.63µM*	22µM*	5.4µM*	13µM*	2.5µM*
CCCc1cc(=O)oc2c(C)c(OCC(=O)N3CCC[C@@H]3C(=O)O)ccc12	-2%	·	6%	·	-6%
Cc1ccc(-c2nnc(SCc3ccccc3F)o2)cc1	0.89µM*	11µM*	?	-2%	0.79µM*
O=C(Nc1ccc(CN2CCCCC2)cc1)c1ccc2c(c1)OCO2	5%	8%	?	0%	1%
CCOc1ccc(NC(=O)N2CCN(c3nnc(C)c4c(C)n(-c5ccccc5)nc34)CC2)cc1	·	·	-10%	·	·
COc1ccc(OC)c(S(=O)(=O)Nc2cc3c(cc2C)n(C)c(=O)c(=O)n3C)c1	·	·	-2%	·	·
O=C(c1ccc(F)cc1)N1CCC(c2ccccc2)C1 (centres undefined)	?	·	?	·	4.5µM*
COc1ccc(CC(=O)NCC(c2ccc(N(C)C)cc2)N2CCOCC2)cc1 (centres undefined)	·	·	-2%	·	·
Clc1ccc(Cc2nnc(-c3ccccc3Br)o2)cc1	-5%	-2%	?	-1%	0%
Cc1ccc(C2=NC(c3ccccc3)=Nc3ccc(Cl)cc3N2)cc1	·	-5%	11µM*	·	·
CCOC(=O)c1ccc(NC(=S)N2CCCC(C)C2)cc1 (centres undefined)	28%	28%	?	2%	6%
CC(C)CN=CC1=C(O)c2ccccc2C1=O	1µM*	·	12µM*	·	1.8µM*
CC(C)c1nn2c(=O)cc(COC(=O)c3ccccc3Cl)nc2s1	·	·	17µM*	·	·
O=C(c1ccc(-c2ccc([N+](=O)[O-])cc2Cl)o1)N1CCOCC1	?	?	17µM*	0%	28%
O=C(NCCc1ccccc1)c1ccc2nc(N3CCCCC3)sc2c1	·	2%	?	·	·
Cc1cc(C(=O)COc2ccc(Cl)cc2Br)c(C)n1C	?	7%	21µM*	4%	28%
CCC(C)NC(=O)C1CCN(S(=O)(=O)c2ccc3c(ccn3CC)c2)CC1 (centres undefined)	·	·	5%	·	·
COc1ccc2cc(C(=O)/C=C/c3cc(OC)c(OC)c(OC)c3)ccc2c1	-4%	·	21µM*	·	1%
CC1CCc2c(C(=O)Nc3cccc(-c4nn[nH]n4)c3)csc2C1 (centres undefined)	?	·	2.7µM*	·	16%
NC(=O)C1CCN(c2nc(-c3cc4ccccc4o3)cs2)CC1	?	·	11µM*	·	?
COc1cn(CC(=O)Nc2cc(C)cc(C)c2)c(CN2CCCCC2)cc1=O	·	·	0%	·	·
Cc1ccnc(NC(=O)CCNC(=O)c2ccc(Cl)cc2)c1	-3%	·	1%	·	4%
CC(C)=CCn1cnc2c1c(=O)n(C)c(=O)n2C	·	1%	·	0%	·
CCOC(=O)c1c(NC(=O)CCCOc2ccc(Cl)cc2)sc2c1CCC2	·	1%	-1%	·	·
SMILES	Rab9 prom act	SMN2 splice enh	FLuc counter	KinaseGlo FLuc	NPC1 prom act
O=C(Nc1ccc([N+](=O)[O-])cn1)c1cccnc1	-6%	·	-3%	·	0%
CCc1cc2c(=O)c(-c3nc4ccccc4n3C)c(COCC(=O)O)oc2cc1O	11%	11%	1%	3%	2%
C(=N\Nc1nc(-c2cccnc2)nc2ccccc12)/c1ccccc1	19%	·	1.3µM*	·	14%
CCOc1cc(/C=N/Nc2nc3ccccc3[nH]2)cc(Br)c1OCC(=O)N(C)C	0%	-82%	24µM*	-1%	0%
COC(=O)CNC(=O)C1(CC(C)C)C=CCN1C(C)=O (centres undefined)	·	13µM*	·	-3%	·
Cc1cc(C)c(C#N)c(Sc2ccccc2N)n1	2%	-2%	15µM*	3%	3%
CCN1CCN(Cc2ccc(NC(=O)Nc3ccccc3Cl)cc2)CC1	3.5µM*	?	6.7µM*	2%	4µM*
Nc1ccc(Br)c2cccnc12	-5%	·	-2%	-2%	-3%
CC(=O)n1cc(/C=N/NC(=O)c2ccccc2O)c2ccccc21	?	·	9.5µM*	·	28%
CCCCOc1ccc(-c2csc(N)n2)cc1[N+](=O)[O-]	2.8µM*	13µM*	3.8µM*	-1%	2.5µM*
Cc1cccc(Cc2cnc(NC(=O)c3ccc(C)o3)s2)c1	?	-2%	9.5µM*	0%	?
Cc1cc(SC(C)C(=O)Nc2ncc(Cl)cc2Cl)nc2ccccc12 (centres undefined)	0%	3.5µM*	-11%	4%	-2%
Cc1ccc(N=Nc2c(O)ccc3cc(S(=O)(=O)O)ccc23)cc1	·	-6%[9.22 µM]	·	-5%[7.66 µM]	·
O=C(NC12CC3CC(CC(C3)C1)C2)c1ccc(-c2cccc(Cl)c2)o1	0.89µM*	-33%	2.4µM*	0%	2.8µM*
COc1ccc(OC)c(NC(=O)CCc2nc(-c3ccc(C)cc3)no2)c1	·	21%	?	·	·
Cc1ccc(C(=O)c2oc3ccccc3c2NC(=O)COc2ccc(C(C)(C)C)cc2)cc1	·	-4%	-1%	·	·
CCn1cc(S(=O)(=O)c2cccc(C)c2)c(=O)c2cc(F)c(N3CCN(c4ccccc4)CC3)cc21	·	·	-1%	·	·
COc1ccc(C)cc1NC(=O)NC1CCCCCCC1	0%	·	15µM*	·	-2%
CCNC(=O)NC(=O)C(C)OC(=O)C(C)(C)Oc1ccc(Cl)cc1 (centres undefined)	7%	-8%	1%	0%	-2%
c1ccc(-c2ccc(SCc3cccnc3)nn2)nc1	?	?	?	-6%	?
C=CCOC(=O)COc1ccc2c(C)c(C)c(=O)oc2c1	-1%	10%	19µM*	0%	0%

Screening results: PubChem BioAssay, National Center for Advancing Translational Sciences (NCATS)
